# For part of these data: Entries with a potency or affinity are not part of this list. Calls of active or inactive are those of the source.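 The calls were made as follows, unless noted: active = compound raising the membrane signal above positive-control mean plus 3 SD in both repeats, and a primary screen hit; inactive = the rest.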
# How the values were obtained:
# [1] = test system: TRPC4 beta (transient receptor potential cation channel C4), mouse; assay: activators of mouse TRPC4 channel, confirmation, cell-based, Fluo4 calcium, HEK293 TRPC4beta/mu-opioid, duplicates, 10 µM (AID 2426;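 active = fluorescence ratio normalized to control raised more than 50% in primary screen plus both repeat runs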;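 as to activation: percent rise of integrated ratio over buffer wells lacking compound which define 0%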); conditions: Fluo4 calcium fluorescence, at 10 µM; stronger effect = higher value
# [2] = test system: transient receptor potential cation channel C4 beta (TRPC4), mouse; assay: activators of mouse TRPC4 channel, confirmation, cell-based, second round, Fluo4, HEK293 TRPC4beta/mu-opioid, 1 µM (AID 2461;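 active = primary screen active and over 50% activation in each of two duplicate runs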;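 as to activation: 0% = wells without test compound as baseline of integrated fluorescence ratio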); conditions: Fluo4 calcium fluorescence, at 1 µM; stronger effect = higher value
# [3] = test system: TRPC4 (transient receptor potential cation channel C4 beta), mouse; assay: positive allosteric modulators of mouse TRPC4, confirmation, cell-based, second round, Fluo-4, HEK293 TRPC4beta/mu-opioid, 1 µM (AID 2554;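 active = primary screen hit whose fluorescence ratio, in both repeats, exceeds the weak agonist control mean by 3 SD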); conditions: DAMGO EC20, Fluo-4 calcium flux, at 1 µM; stronger effect = higher value
# [4] = test system: TRPC4 beta (transient receptor potential cation channel C4), mouse; assay: positive allosteric modulators of mouse TRPC4, confirmation, cell-based, Fluo-4, HEK293 TRPC4beta/mu-opioid (AID 2555;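 active = primary screen hit whose calcium fluorescence ratio, in both repeats, exceeds the weak agonist control mean by 3 SD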); conditions: DAMGO EC20, Fluo-4 calcium flux, at 10 µM; stronger effect = higher value
# [5] = target: Short transient receptor potential channel 4 (Mus musculus) (UniProt Q9QUQ5); assay: inhibitors of mouse TRPC4 channel, confirmation, cell-based, Fluo4, HEK293 TRPC4beta/mu-opioid (AID 2636;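 active = calcium signal cut by more than 3 SD below the full-agonist control yet still positive, in both repeats and the earlier primary screen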); conditions: DAMGO, Fluo4 calcium flux, at 10 µM; stronger effect = higher value
# [6] = target: Short transient receptor potential channel 4 (Mus musculus) (UniProt Q9QUQ5); assay: inhibitors of mouse TRPC4 channel, confirmation, cell-based, second round, Fluo4, HEK293 TRPC4beta/mu-opioid, 1 µM (AID 2637;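 active = calcium signal ratio cut to more than 3 SD under the fully stimulated control mean yet still positive, in both repeats and the primary screen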); conditions: Fluo4 calcium flux, DAMGO, at 1 µM; stronger effect = higher value
# [7] = target: Short transient receptor potential channel 4 (Mus musculus) (UniProt Q9QUQ5); assay: TRPC4 positive allosteric modulators, dose response, cell-based, HEK293 TRPC4/mu-opioid, Fluo-4 calcium, EC20 DAMGO (AID 434941;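 active = earlier screen potentiator hit that boosts the TRPC4 ion channel at some dose, with a dose response; inactive = no potentiation, no dose response, or not a prior hit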;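 also: calcium entry triggered by an EC20 dose of DAMGO at the co-expressed mu-opioid receptor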)
# [8] = target: Short transient receptor potential channel 4 (Mus musculus) (UniProt Q9QUQ5); assay: mouse TRPC4 channel inhibitors, dose response, cell-based, HEK293 TRPC4/mu-opioid, Fluo-4 calcium (AID 434942;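 active = primary screen inhibitor hit that blocks the TRPC4 channel at some tested dose, yielding a dose curve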)
# [9] = target: Short transient receptor potential channel 6 (Mus musculus) (UniProt Q61143); assay: inhibition of mouse TRPC6 channel, confirmation, selectivity assay for TRPC4 inhibitor project, cell-based, HEK293, membrane potential dye, duplicate (AID 434948;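 active = active in primary screen and both duplicates, each dropping signal beyond three positive-control SD with fluorescence still positive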); conditions: HEK293 TRPC6, membrane potential dye fluorescence, at 10 µM, stimulated with maximal-effect acetylcholine; stronger effect = higher value
# [10] = target: Short transient receptor potential channel 6 (Mus musculus) (UniProt Q61143); assay: activation of mouse TRPC6 channel, confirmation, selectivity assay for TRPC4 activator project, cell-based, HEK293, membrane potential dye, duplicate (AID 434950;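 active = membrane potential signal rise above negative control mean plus 3 SD in both duplicates, also active in the earlier TRPC4 screen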;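 as to activation: 0% = buffer only wells and 100% = acetylcholine maximal-effect wells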); conditions: HEK293 TRPC6, membrane potential fluorescence, at 10 µM; stronger effect = higher value
# [11] = target: Short transient receptor potential channel 6 (Mus musculus) (UniProt Q61143); assay: TRPC6 potentiation by TRPC4 potentiator hits, confirmation, selectivity assay for TRPC4 potentiator project, HEK293 cells, membrane potential dye, duplicate (AID 434952); conditions: HEK293 TRPC6, membrane potential dye fluorescence, at 10 µM, maximal acetylcholine added after compound; stronger effect = higher value
# [12] = target: Short transient receptor potential channel 4 (Mus musculus) (UniProt Q9QUQ5); assay: calcium flux activators in TRPC4/5HT1a cells, counter-screen for TRPC4 activator project, cell-based, second counter screen, HEK293 TRPC4/5HT1a, Fluo-4 (AID 434977;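 active = calcium signal rise above buffer-control mean plus 5 SD in both duplicates, and also a hit in the primary screen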;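 as to activation: plate controls were assay buffer for no effect and maximal serotonin response for full effect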); conditions: Fluo-4 calcium flux, at 10 µM; stronger effect = higher value
# [13] = calcium flux inhibitors in TRPC4/5HT1a cells, confirmation, counter-screen for TRPC4 inhibitor project, cell-based, second counter screen, HEK293 TRPC4/5HT1a, Fluo-4 (AID 434978;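 active = primary screen active whose calcium signal fell more than 3 SD beyond the full-serotonin control mean in both duplicate plates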;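 also: serotonin given first at submaximal then at maximal dose after compound preincubation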); conditions: Fluo-4 calcium flux, at 10 µM, serotonin added to trigger calcium flux; stronger effect = higher value
# [14] = test system: TRPC4 (mouse), co-expressed with 5HT1a in HEK293; assay: calcium flux potentiators in TRPC4/5HT1a cells, confirmation, counter-screen for TRPC4 potentiator project, cell-based, second counter screen, HEK293 TRPC4/5HT1a, Fluo-4 (AID 434979;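 active = signal rise over 3 SD above mean of control wells given weak agonist, in both repeats and first screen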); conditions: Fluo-4 calcium flux, at 10 µM, serotonin added at its EC20 dose; stronger effect = higher value
# [15] = calcium flux activation in mu-opioid HEK293 cells, confirmation, counter-screen for TRPC4 activator project, cell-based, HEK293 mu-opioid receptor line (AID 449723;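 active = hit in primary screen, with calcium signal over 5 SD above buffer well mean in both duplicates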;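 also: counter screen cells carry the mu-opioid receptor alone and lack TRPC4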); conditions: Fluo-4 calcium fluorescence, at 10 µM; stronger effect = higher value
# [16] = calcium flux enhancement in mu-opioid HEK293 cells, confirmation, counter-screen for TRPC4 allosteric potentiator project, cell-based, HEK293 mu-opioid receptor line (AID 449724;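 active = calcium signal rise more than 3 SD above the low-dose agonist control mean, in both duplicate plates and the primary screen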); conditions: Fluo-4 calcium flux, at 10 µM, compound added before EC20 DAMGO stimulus; stronger effect = higher value
# Chain of Short transient receptor potential channel 4 (Mus musculus) (Q9QUQ5 whole entry, looked up): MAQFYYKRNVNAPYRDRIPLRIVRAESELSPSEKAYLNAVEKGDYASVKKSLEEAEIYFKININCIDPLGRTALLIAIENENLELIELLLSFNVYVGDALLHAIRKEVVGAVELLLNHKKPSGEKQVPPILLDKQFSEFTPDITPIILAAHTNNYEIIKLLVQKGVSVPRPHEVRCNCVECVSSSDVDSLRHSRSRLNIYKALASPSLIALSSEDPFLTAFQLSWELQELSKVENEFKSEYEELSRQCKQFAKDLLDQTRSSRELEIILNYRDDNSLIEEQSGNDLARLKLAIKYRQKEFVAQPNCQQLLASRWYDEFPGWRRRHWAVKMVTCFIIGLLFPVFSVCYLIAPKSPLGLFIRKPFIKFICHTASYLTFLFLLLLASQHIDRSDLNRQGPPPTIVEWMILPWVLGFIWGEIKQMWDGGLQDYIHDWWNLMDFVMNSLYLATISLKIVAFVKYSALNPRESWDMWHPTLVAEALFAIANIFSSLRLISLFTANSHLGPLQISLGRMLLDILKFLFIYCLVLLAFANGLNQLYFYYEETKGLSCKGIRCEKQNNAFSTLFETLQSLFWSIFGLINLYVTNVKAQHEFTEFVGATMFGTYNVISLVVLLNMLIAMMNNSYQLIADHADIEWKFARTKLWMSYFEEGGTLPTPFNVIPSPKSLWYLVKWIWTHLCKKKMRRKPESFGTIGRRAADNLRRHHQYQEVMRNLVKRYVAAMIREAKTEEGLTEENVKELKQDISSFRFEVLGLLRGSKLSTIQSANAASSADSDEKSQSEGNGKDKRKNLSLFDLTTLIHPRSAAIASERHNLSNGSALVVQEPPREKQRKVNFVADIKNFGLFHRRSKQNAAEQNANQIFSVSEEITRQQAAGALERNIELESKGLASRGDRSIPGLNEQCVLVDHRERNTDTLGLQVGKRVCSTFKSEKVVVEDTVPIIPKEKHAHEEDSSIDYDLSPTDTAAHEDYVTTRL
# Chain of Short transient receptor potential channel 6 (Mus musculus) (Q61143 whole entry, looked up): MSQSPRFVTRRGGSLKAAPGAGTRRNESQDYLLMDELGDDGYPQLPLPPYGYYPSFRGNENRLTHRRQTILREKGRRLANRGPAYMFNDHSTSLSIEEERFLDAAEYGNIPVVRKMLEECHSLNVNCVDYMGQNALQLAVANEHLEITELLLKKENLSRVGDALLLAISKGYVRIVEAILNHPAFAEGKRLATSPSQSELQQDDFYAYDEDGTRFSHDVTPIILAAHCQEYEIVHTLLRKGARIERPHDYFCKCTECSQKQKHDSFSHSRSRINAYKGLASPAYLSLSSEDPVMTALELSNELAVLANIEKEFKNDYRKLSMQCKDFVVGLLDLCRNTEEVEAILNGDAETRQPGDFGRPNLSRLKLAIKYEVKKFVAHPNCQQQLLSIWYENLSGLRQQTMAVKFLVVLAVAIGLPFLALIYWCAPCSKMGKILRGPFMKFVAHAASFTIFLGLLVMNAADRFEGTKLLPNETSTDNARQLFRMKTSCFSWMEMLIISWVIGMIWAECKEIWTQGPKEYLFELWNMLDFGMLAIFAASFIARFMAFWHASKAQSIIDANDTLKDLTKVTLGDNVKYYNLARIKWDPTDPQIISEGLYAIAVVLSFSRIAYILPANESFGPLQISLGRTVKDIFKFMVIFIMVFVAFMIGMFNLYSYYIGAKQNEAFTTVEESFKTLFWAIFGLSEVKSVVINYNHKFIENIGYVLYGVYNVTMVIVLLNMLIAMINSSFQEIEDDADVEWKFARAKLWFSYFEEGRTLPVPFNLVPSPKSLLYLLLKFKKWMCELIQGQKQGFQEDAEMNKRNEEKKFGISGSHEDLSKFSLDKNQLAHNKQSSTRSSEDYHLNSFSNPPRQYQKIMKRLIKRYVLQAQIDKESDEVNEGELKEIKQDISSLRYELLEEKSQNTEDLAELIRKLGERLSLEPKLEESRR
compound,measurement,setting,value
CCCCN(CC)CCNC(=O)c1ccc2c(Cl)c3c(nc2c1)CCC3,activation,[1],166% (active)
same,activation,[2],142% (active)
same,outcome,[3],inactive
same,outcome,[4],inactive
same,outcome,[5],inactive
same,outcome,[6],inactive
same,outcome,[7],inactive
same,outcome,[8],inactive
same,outcome,[9],inactive
same,outcome,[10],inactive
same,outcome,[11],inactive
same,activation,[12],92.3% (active)
same,outcome,[13],inactive
same,outcome,[14],inactive
same,outcome,[15],inactive
same,outcome,[16],inactive
OCC1(CC2CCCCO2)CCN(Cc2ccccc2-c2ccco2)CC1 (stereo not given),outcome,[1],inactive
same,outcome,[2],inactive
same,outcome,[3],inactive
same,outcome,[4],inactive
same,outcome,[5],inactive
same,outcome,[6],inactive
same,outcome,[7],inactive
same,outcome,[8],inactive
same,outcome,[9],inactive
same,outcome,[10],inactive
same,outcome,[11],inactive
same,outcome,[12],inactive
same,outcome,[13],inactive
same,outcome,[14],inactive
same,outcome,[15],inactive
same,outcome,[16],inactive
Cc1cccc(OCCC(=O)NCC(c2ccccc2)N(C)C)c1 (stereo not given),outcome,[1],inactive
same,outcome,[2],inactive
same,outcome,[3],inactive
same,outcome,[4],inactive
same,outcome,[5],inactive
same,outcome,[6],inactive
same,outcome,[7],inactive
same,outcome,[8],inactive
same,outcome,[9],inactive
same,activation,[10],52% (active)
same,outcome,[11],inactive
same,outcome,[12],inactive
same,outcome,[13],inactive
same,outcome,[14],inactive
same,outcome,[15],inactive
same,outcome,[16],inactive
CCc1cc(OCCN(C)C)ccc1Cl,activation,[1],93% (active)
same,outcome,[2],inactive
same,potentiation,[3],47% (active)
same,outcome,[4],inactive
same,outcome,[5],inactive
same,outcome,[6],inactive
same,outcome,[7],inactive
same,outcome,[8],inactive
same,outcome,[9],inactive
same,activation,[10],39.5% (active)
same,outcome,[11],inactive
same,activation,[12],19.9% (active)
same,outcome,[13],inactive
same,potentiation,[14],37.3% (active)
same,outcome,[15],inactive
same,outcome,[16],inactive
CCCN(CCC)CCCNC(=O)c1ccc2c(Cl)c3c(nc2c1)CCC3,activation,[1],90% (active)
same,activation,[2],89% (active)
same,outcome,[3],inactive
same,outcome,[4],inactive
same,outcome,[5],inactive
same,outcome,[6],inactive
same,outcome,[7],inactive
same,outcome,[8],inactive
same,outcome,[9],inactive
same,activation,[10],27% (active)
same,outcome,[11],inactive
same,activation,[12],105% (active)
same,outcome,[13],inactive
same,outcome,[14],inactive
same,outcome,[15],inactive
same,outcome,[16],inactive
CCOC(=O)C1(CCOC)CCN(Cc2ccccc2-c2ccco2)CC1,activation,[1],60% (active)
same,outcome,[2],inactive
same,outcome,[3],inactive
same,outcome,[4],inactive
same,outcome,[5],inactive
same,outcome,[6],inactive
same,outcome,[7],inactive
same,outcome,[8],inactive
same,outcome,[9],inactive
same,activation,[10],68.5% (active)
same,outcome,[11],inactive
same,outcome,[12],inactive
same,outcome,[13],inactive
same,outcome,[14],inactive
same,outcome,[15],inactive
same,outcome,[16],inactive
CN(C)C(CNC(=O)c1cccc(S(=O)(=O)N(C)C)c1)c1ccccc1 (stereo not given),activation,[1],84% (active)
same,outcome,[2],inactive
same,outcome,[3],inactive
same,outcome,[4],inactive
same,outcome,[5],inactive
same,outcome,[6],inactive
same,outcome,[7],inactive
same,outcome,[8],inactive
same,outcome,[9],inactive
same,activation,[10],39.5% (active)
same,outcome,[11],inactive
same,outcome,[12],inactive
same,outcome,[13],inactive
same,outcome,[14],inactive
same,outcome,[15],inactive
same,outcome,[16],inactive
CC(CN1CCCC(C(N)=O)C1)c1ccccc1 (stereo not given),activation,[1],147% (active)
same,activation,[2],65% (active)
same,outcome,[3],inactive
same,outcome,[4],inactive
same,outcome,[5],inactive
same,outcome,[6],inactive
same,outcome,[7],inactive
same,outcome,[8],inactive
same,outcome,[9],inactive
same,activation,[10],30.5% (active)
same,outcome,[11],inactive
same,activation,[12],42% (active)
same,outcome,[13],inactive
same,outcome,[14],inactive
same,outcome,[15],inactive
same,outcome,[16],inactive
Cc1ccc(-n2cc(CNC(C)c3cnn(C)c3)c(-c3ccc(F)cc3)n2)cc1 (stereo not given),activation,[1],232% (active)
same,activation,[2],103% (active)
same,outcome,[3],inactive
same,outcome,[4],inactive
same,outcome,[5],inactive
same,outcome,[6],inactive
same,outcome,[7],inactive
same,outcome,[8],inactive
same,outcome,[9],inactive
same,activation,[10],33% (active)
same,outcome,[11],inactive
same,activation,[12],5.72% (active)
same,outcome,[13],inactive
same,outcome,[14],inactive
same,outcome,[15],inactive
same,outcome,[16],inactive
COc1ccc(-n2nc(C(=O)NCC(=O)NCCCN3CC(C)CC(C)C3)c3ccccc3c2=O)cc1Cl (stereo not given),outcome,[1],inactive
same,outcome,[2],inactive
same,outcome,[3],inactive
same,outcome,[4],inactive
same,outcome,[5],inactive
same,outcome,[6],inactive
same,outcome,[7],inactive
same,outcome,[8],inactive
same,outcome,[9],inactive
same,outcome,[10],inactive
same,outcome,[11],inactive
same,activation,[12],12.2% (active)
same,outcome,[13],inactive
same,outcome,[14],inactive
same,outcome,[15],inactive
same,outcome,[16],inactive
COc1ccc(C(=O)NNC(=S)NC(=O)c2cccs2)cc1,outcome,[1],inactive
same,outcome,[2],inactive
same,outcome,[3],inactive
same,outcome,[4],inactive
same,outcome,[5],inactive
same,outcome,[6],inactive
same,outcome,[7],inactive
same,outcome,[8],inactive
same,outcome,[9],inactive
same,activation,[10],41.5% (active)
same,outcome,[11],inactive
same,activation,[12],42.7% (active)
same,outcome,[13],inactive
same,outcome,[14],inactive
same,outcome,[15],inactive
same,outcome,[16],inactive
Cn1c(=O)c2c(nc(CN3CCc4ccccc4C3)n2Cc2ccccc2F)n(C)c1=O,activation,[1],221% (active)
same,outcome,[2],inactive
same,outcome,[3],inactive
same,outcome,[4],inactive
same,outcome,[5],inactive
same,outcome,[6],inactive
same,outcome,[7],inactive
same,outcome,[8],inactive
same,outcome,[9],inactive
same,outcome,[10],inactive
same,outcome,[11],inactive
same,outcome,[12],inactive
same,outcome,[13],inactive
same,outcome,[14],inactive
same,outcome,[15],inactive
same,outcome,[16],inactive
CN(C)CCNC(=O)c1scc2c1CCCC2,outcome,[1],inactive
same,outcome,[2],inactive
same,outcome,[3],inactive
same,outcome,[4],inactive
same,outcome,[5],inactive
same,outcome,[6],inactive
same,outcome,[7],inactive
same,outcome,[8],inactive
same,outcome,[9],inactive
same,activation,[10],41.5% (active)
same,outcome,[11],inactive
same,activation,[12],19.6% (active)
same,outcome,[13],inactive
same,outcome,[14],inactive
same,outcome,[15],inactive
same,outcome,[16],inactive
NC(=O)C1CCCN(CCc2ccccc2)C1 (stereo not given),activation,[1],157% (active)
same,activation,[2],133% (active)
same,outcome,[3],inactive
same,outcome,[4],inactive
same,outcome,[5],inactive
same,outcome,[6],inactive
same,outcome,[7],inactive
same,outcome,[8],inactive
same,outcome,[9],inactive
same,outcome,[10],inactive
same,outcome,[11],inactive
same,activation,[12],74.3% (active)
same,outcome,[13],inactive
same,outcome,[14],inactive
same,outcome,[15],inactive
same,outcome,[16],inactive
CNC[C@H](Cc1ccccc1)NC[C@@H](Cc1cccc2ccccc12)NCCc1ccc(C)cc1,activation,[1],228% (active)
same,outcome,[2],inactive
same,outcome,[3],inactive
same,outcome,[4],inactive
same,outcome,[5],inactive
same,outcome,[6],inactive
same,outcome,[7],inactive
same,outcome,[8],inactive
same,outcome,[9],inactive
same,outcome,[10],inactive
same,outcome,[11],inactive
same,activation,[12],68.3% (active)
same,outcome,[13],inactive
same,outcome,[14],inactive
same,activation,[15],37.9% (active)
same,outcome,[16],inactive
